# Assay results published in paper PMC11006913.
# Changes are numbered by the printed parent chain.
# How the values were obtained:
# Assay in all cases: PBM; 200 nM protein, PBS
# Conditions in all cases: dsDNA, one strand shown
# HOXB4 [1] = molecular target: HOXB4 (Homo sapiens, UniProt P17483 148-234)
# VENTX [2] = molecular target: T1, VENTX (Homo sapiens, UniProt O95231 78-163, R121Q)
# T1 sequence: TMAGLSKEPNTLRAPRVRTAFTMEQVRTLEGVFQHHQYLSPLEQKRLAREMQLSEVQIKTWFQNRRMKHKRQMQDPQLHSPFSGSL
# HOXB9 [3] = molecular target: HOXB9 (Homo sapiens, UniProt P17482 171-250, T197M)
# HOXB9 (Homo sapiens, UniProt P17482 171-250, T197M), sequence (P17482 171-250 T197M): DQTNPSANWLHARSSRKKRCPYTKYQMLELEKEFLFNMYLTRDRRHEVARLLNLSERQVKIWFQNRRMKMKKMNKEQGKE
# HOXA4 [4] = molecular target: HOXA4 (Homo sapiens, UniProt Q00056 201-287, W262R)
# HOXA4 (Homo sapiens, UniProt Q00056 201-287, W262R), sequence (Q00056 201-287 W262R): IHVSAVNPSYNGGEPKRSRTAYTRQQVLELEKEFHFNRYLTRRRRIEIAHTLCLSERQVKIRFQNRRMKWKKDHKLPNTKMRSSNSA
# HOXC9 [5] = molecular target: HOXC9 (Homo sapiens, UniProt P31274 178-260, K195R)
# HOXC9 (Homo sapiens, UniProt P31274 178-260, K195R), sequence (P31274 178-260 K195R): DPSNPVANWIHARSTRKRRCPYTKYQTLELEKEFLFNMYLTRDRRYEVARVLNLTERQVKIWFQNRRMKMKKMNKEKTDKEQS
# HOXA7 [6] = molecular target: HOXA7 (Homo sapiens, UniProt P31268 116-202)
# HOXA7 (Homo sapiens, UniProt P31268 116-202), sequence (P31268 116-202): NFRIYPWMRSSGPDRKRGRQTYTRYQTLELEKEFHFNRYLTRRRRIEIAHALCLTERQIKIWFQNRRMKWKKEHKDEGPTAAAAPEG
# HOXC10 [7] = molecular target: HOXC10 (Homo sapiens, UniProt Q9NYD6 254-340)
# HOXC10 (Homo sapiens, UniProt Q9NYD6 254-340), sequence (Q9NYD6 254-340): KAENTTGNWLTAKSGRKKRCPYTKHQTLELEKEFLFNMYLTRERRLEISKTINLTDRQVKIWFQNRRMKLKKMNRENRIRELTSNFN
# VENTX [8] = molecular target: T2, VENTX (Homo sapiens, UniProt O95231 78-163, Y115F)
# T2 sequence: T1 sequence with Y38F, Q44R
# HOXB6 [9] = molecular target: HOXB6 (Homo sapiens, UniProt P17509 132-218, K202E)
# HOXB6 (Homo sapiens, UniProt P17509 132-218, K202E), sequence (P17509 132-218 K202E): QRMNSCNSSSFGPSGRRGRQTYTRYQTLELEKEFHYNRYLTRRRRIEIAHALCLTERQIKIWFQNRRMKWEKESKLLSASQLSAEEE
# HOXA2 [10] = molecular target: HOXA2 (Homo sapiens, UniProt O43364 129-215, R185T)
# HOXA2 (Homo sapiens, UniProt O43364 129-215, R185T), sequence (O43364 129-215 R185T): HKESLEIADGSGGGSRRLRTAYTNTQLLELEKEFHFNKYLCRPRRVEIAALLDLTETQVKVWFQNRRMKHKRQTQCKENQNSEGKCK
# HOXA4 [11] = molecular target: HOXA4 (Homo sapiens, UniProt Q00056 201-287, R217L)
# HOXA4 (Homo sapiens, UniProt Q00056 201-287, R217L), sequence (Q00056 201-287 R217L): as the sequence (Q00056 201-287 W262R) above, with R17L, R62W counted along it
# HOXB9 [12] = molecular target: HOXB9 (Homo sapiens, UniProt P17482 171-250)
# HOXB9 (Homo sapiens, UniProt P17482 171-250), sequence (P17482 171-250): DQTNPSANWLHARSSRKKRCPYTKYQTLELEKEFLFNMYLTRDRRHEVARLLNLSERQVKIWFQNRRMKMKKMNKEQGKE
# HOXB4 [13] = molecular target: HOXB4 (Homo sapiens, UniProt P17483 148-234, V174I)
# HOXB4 (Homo sapiens, UniProt P17483 148-234, V174I), sequence (P17483 148-234 V174I): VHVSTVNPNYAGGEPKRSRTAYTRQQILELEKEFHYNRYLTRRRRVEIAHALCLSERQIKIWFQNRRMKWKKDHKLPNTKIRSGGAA
# HOXC9 [14] = molecular target: HOXC9 (Homo sapiens, UniProt P31274 178-260)
# HOXC9 (Homo sapiens, UniProt P31274 178-260), sequence (P31274 178-260): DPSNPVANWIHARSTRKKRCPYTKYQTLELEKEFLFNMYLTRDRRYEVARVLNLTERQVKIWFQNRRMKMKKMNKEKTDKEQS
# HOXD13 [15] = molecular target: HOXD13 (Homo sapiens, UniProt P35453 263-343, T313R)
# HOXD13 (Homo sapiens, UniProt P35453 263-343, T313R), sequence (P35453 263-343 T313R): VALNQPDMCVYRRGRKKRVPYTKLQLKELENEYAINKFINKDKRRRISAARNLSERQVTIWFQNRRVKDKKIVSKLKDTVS
# HOXC9 [16] = molecular target: HOXC9 (Homo sapiens, UniProt P31274 178-260, R193K)
# HOXC9 (Homo sapiens, UniProt P31274 178-260, R193K), sequence (P31274 178-260 R193K): as the sequence (P31274 178-260) above, with R16K counted along it
# HOXA2 [17] = molecular target: HOXA2 (Homo sapiens, UniProt O43364 129-215, R185K)
# HOXA2 (Homo sapiens, UniProt O43364 129-215, R185K), sequence (O43364 129-215 R185K): as the sequence (O43364 129-215 R185T) above, with T57K counted along it
# HOXD13 [18] = molecular target: HOXD13 (Homo sapiens, UniProt P35453 263-343)
# HOXD13 (Homo sapiens, UniProt P35453 263-343), sequence (P35453 263-343): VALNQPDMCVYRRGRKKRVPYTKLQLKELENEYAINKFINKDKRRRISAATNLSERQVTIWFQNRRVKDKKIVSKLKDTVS
# HOXA4 [19] = molecular target: HOXA4 (Homo sapiens, UniProt Q00056 201-287)
# HOXA4 (Homo sapiens, UniProt Q00056 201-287), sequence (Q00056 201-287): as the sequence (Q00056 201-287 W262R) above, with R62W counted along it
# HOXC10 [20] = molecular target: HOXC10 (Homo sapiens, UniProt Q9NYD6 254-340, K271E)
# HOXC10 (Homo sapiens, UniProt Q9NYD6 254-340, K271E), sequence (Q9NYD6 254-340 K271E): as the sequence (Q9NYD6 254-340) above, with K18E counted along it
# VAX1 [21] = molecular target: VAX1 (Homo sapiens, UniProt Q5SQQ9 86-172)
# VAX1 (Homo sapiens, UniProt Q5SQQ9 86-172), sequence (Q5SQQ9 86-172): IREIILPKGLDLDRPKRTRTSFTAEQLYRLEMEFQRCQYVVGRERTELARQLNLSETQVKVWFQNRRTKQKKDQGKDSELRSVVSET
# HOXD13 [22] = molecular target: HOXD13 (Homo sapiens, UniProt P35453 263-343, T313A)
# HOXD13 (Homo sapiens, UniProt P35453 263-343, T313A), sequence (P35453 263-343 T313A): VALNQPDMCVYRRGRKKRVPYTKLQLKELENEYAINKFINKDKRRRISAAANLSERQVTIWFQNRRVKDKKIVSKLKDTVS
# HOXB9 [23] = molecular target: HOXB9 (Homo sapiens, UniProt P17482 171-250, R186Q)
# HOXB9 (Homo sapiens, UniProt P17482 171-250, R186Q), sequence (P17482 171-250 R186Q): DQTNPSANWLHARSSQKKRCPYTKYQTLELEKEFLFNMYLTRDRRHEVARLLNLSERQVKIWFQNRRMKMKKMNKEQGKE
# HOXC9 [24] = molecular target: HOXC9 (Homo sapiens, UniProt P31274 178-260, R222W)
# HOXC9 (Homo sapiens, UniProt P31274 178-260, R222W), sequence (P31274 178-260 R222W): as the sequence (P31274 178-260) above, with R45W counted along it
# VAX1 [25] = molecular target: VAX1 (Homo sapiens, UniProt Q5SQQ9 86-172, T142I)
# VAX1 (Homo sapiens, UniProt Q5SQQ9 86-172, T142I), sequence (Q5SQQ9 86-172 T142I): as the sequence (Q5SQQ9 86-172) above, with T57I counted along it
# HOXA2 [26] = molecular target: HOXA2 (Homo sapiens, UniProt O43364 129-215, Y150S)
# HOXA2 (Homo sapiens, UniProt O43364 129-215, Y150S), sequence (O43364 129-215 Y150S): as the sequence (O43364 129-215 R185T) above, with Y22S, T57R counted along it
# HOXA7 [27] = molecular target: HOXA7 (Homo sapiens, UniProt P31268 116-202, W177C)
# HOXA7 (Homo sapiens, UniProt P31268 116-202, W177C), sequence (P31268 116-202 W177C): as the sequence (P31268 116-202) above, with W62C counted along it
# HOXA4 [28] = molecular target: HOXA4 (Homo sapiens, UniProt Q00056 201-287, W262F)
# HOXA4 (Homo sapiens, UniProt Q00056 201-287, W262F), sequence (Q00056 201-287 W262F): as the sequence (Q00056 201-287 W262R) above, with R62F counted along it
# HOXA2 [29] = molecular target: HOXA2 (Homo sapiens, UniProt O43364 129-215)
# HOXA2 (Homo sapiens, UniProt O43364 129-215), sequence (O43364 129-215): as the sequence (O43364 129-215 R185T) above, with T57R counted along it
# VAX1 [30] = molecular target: VAX1 (Homo sapiens, UniProt Q5SQQ9 86-172, K157R)
# VAX1 (Homo sapiens, UniProt Q5SQQ9 86-172, K157R), sequence (Q5SQQ9 86-172 K157R): as the sequence (Q5SQQ9 86-172) above, with K72R counted along it
# HOXB6 [31] = molecular target: HOXB6 (Homo sapiens, UniProt P17509 132-218)
# HOXB6 (Homo sapiens, UniProt P17509 132-218), sequence (P17509 132-218): as the sequence (P17509 132-218 K202E) above, with E71K counted along it
# PRRX1 [32] = molecular target: PRRX1 (Homo sapiens, UniProt P54821 80-166, F113S)
# PRRX1 (Homo sapiens, UniProt P54821 80-166, F113S), sequence (P54821 80-166 F113S): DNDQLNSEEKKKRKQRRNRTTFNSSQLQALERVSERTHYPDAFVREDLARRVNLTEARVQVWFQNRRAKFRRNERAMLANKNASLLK
# ALX3 [33] = molecular target: ALX3 (Homo sapiens, UniProt O95076 139-225, N203Q)
# ALX3 (Homo sapiens, UniProt O95076 139-225, N203Q), sequence (O95076 139-225 N203Q): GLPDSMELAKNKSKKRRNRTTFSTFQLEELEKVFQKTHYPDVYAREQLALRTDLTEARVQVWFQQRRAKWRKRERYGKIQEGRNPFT
# HESX1 = HESX1 (Homo sapiens, UniProt Q9UBX0 95-180, F115L)
# HESX1, sequence (Q9UBX0 95-180 F115L): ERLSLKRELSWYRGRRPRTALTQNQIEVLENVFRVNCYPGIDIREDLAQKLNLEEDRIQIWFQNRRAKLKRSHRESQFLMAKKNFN
# PRRX1 [34] = molecular target: PRRX1 (Homo sapiens, UniProt P54821 80-166)
# PRRX1 (Homo sapiens, UniProt P54821 80-166), sequence (P54821 80-166): as the sequence (P54821 80-166 F113S) above, with S34F counted along it
# ALX4 [35] = molecular target: ALX4 (Homo sapiens, UniProt Q9H161 200-286)
# ALX4 (Homo sapiens, UniProt Q9H161 200-286), sequence (Q9H161 200-286): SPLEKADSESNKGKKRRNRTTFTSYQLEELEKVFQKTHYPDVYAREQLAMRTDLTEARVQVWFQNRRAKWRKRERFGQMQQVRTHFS
# ALX4 [36] = molecular target: ALX4 (Homo sapiens, UniProt Q9H161 200-286, Q225E)
# ALX4 (Homo sapiens, UniProt Q9H161 200-286, Q225E), sequence (Q9H161 200-286 Q225E): as the sequence (Q9H161 200-286) above, with Q26E counted along it
# MSX2 [37] = molecular target: MSX2 (Homo sapiens, UniProt P35548 130-214, R199I)
# MSX2 (Homo sapiens, UniProt P35548 130-214, R199I), sequence (P35548 130-214 R199I): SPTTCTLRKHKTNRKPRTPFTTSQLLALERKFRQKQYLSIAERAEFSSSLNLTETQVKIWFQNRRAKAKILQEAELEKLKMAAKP
# MSX2 [38] = molecular target: MSX2 (Homo sapiens, UniProt P35548 130-214)
# MSX2 (Homo sapiens, UniProt P35548 130-214), sequence (P35548 130-214): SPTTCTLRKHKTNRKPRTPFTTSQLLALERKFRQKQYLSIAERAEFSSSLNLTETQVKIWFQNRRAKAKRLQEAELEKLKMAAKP
# ALX3 [39] = molecular target: ALX3 (Homo sapiens, UniProt O95076 139-225)
# ALX3 (Homo sapiens, UniProt O95076 139-225), sequence (O95076 139-225): as the sequence (O95076 139-225 N203Q) above, with Q65N counted along it
# ALX3 [40] = molecular target: ALX3 (Homo sapiens, UniProt O95076 139-225, L168Q)
# ALX3 (Homo sapiens, UniProt O95076 139-225, L168Q), sequence (O95076 139-225 L168Q): as the sequence (O95076 139-225 N203Q) above, with L30Q, Q65N counted along it
# ALX3 [41] = molecular target: ALX3 (Homo sapiens, UniProt O95076 139-225, L168V)
# ALX3 (Homo sapiens, UniProt O95076 139-225, L168V), sequence (O95076 139-225 L168V): as the sequence (O95076 139-225 N203Q) above, with L30V, Q65N counted along it
# MSX2 [42] = molecular target: MSX2 (Homo sapiens, UniProt P35548 130-214, F161Y)
# MSX2 (Homo sapiens, UniProt P35548 130-214, F161Y), sequence (P35548 130-214 F161Y): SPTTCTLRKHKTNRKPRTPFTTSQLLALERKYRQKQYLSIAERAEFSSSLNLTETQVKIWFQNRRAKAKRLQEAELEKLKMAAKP
# ALX3 [43] = molecular target: ALX3 (Homo sapiens, UniProt O95076 139-225, N203S)
# ALX3 (Homo sapiens, UniProt O95076 139-225, N203S), sequence (O95076 139-225 N203S): as the sequence (O95076 139-225 N203Q) above, with Q65S counted along it
# HOXB4 (Homo sapiens, UniProt P17483 148-234), sequence (P17483 148-234): as the sequence (P17483 148-234 V174I) above, with I27V counted along it
sequence,measurement,setting,value
ATCATTAA,binding signal,HOXB4 [1],"13.5 upbm affinity estimate (log intensity, higher = more binding, comparable within an allelic series)"
same,binding signal,VENTX [2],"11.7 upbm affinity estimate (log intensity, higher = more binding, comparable within an allelic series)"
same,binding signal,HOXB9 [3],"10.3 upbm affinity estimate (log intensity, higher = more binding, comparable within an allelic series)"
same,binding signal,HOXA4 [4],"10.9 upbm affinity estimate (log intensity, higher = more binding, comparable within an allelic series)"
same,binding signal,HOXC9 [5],"12.8 upbm affinity estimate (log intensity, higher = more binding, comparable within an allelic series)"
same,binding signal,HOXA7 [6],"11.7 upbm affinity estimate (log intensity, higher = more binding, comparable within an allelic series)"
same,binding signal,HOXC10 [7],"12.4 upbm affinity estimate (log intensity, higher = more binding, comparable within an allelic series)"
same,binding signal,VENTX [8],"11.7 upbm affinity estimate (log intensity, higher = more binding, comparable within an allelic series)"
same,binding signal,HOXB6 [9],"10.2 upbm affinity estimate (log intensity, higher = more binding, comparable within an allelic series)"
same,binding signal,HOXA2 [10],"13 upbm affinity estimate (log intensity, higher = more binding, comparable within an allelic series)"
same,binding signal,HOXA4 [11],"12.9 upbm affinity estimate (log intensity, higher = more binding, comparable within an allelic series)"
same,binding signal,HOXB9 [12],"12.1 upbm affinity estimate (log intensity, higher = more binding, comparable within an allelic series)"
same,binding signal,HOXB4 [13],"14.2 upbm affinity estimate (log intensity, higher = more binding, comparable within an allelic series)"
same,binding signal,HOXC9 [14],"12.8 upbm affinity estimate (log intensity, higher = more binding, comparable within an allelic series)"
same,binding signal,HOXD13 [15],"10.7 upbm affinity estimate (log intensity, higher = more binding, comparable within an allelic series)"
same,binding signal,HOXC9 [16],"12.8 upbm affinity estimate (log intensity, higher = more binding, comparable within an allelic series)"
same,binding signal,HOXA2 [17],"13.5 upbm affinity estimate (log intensity, higher = more binding, comparable within an allelic series)"
same,binding signal,HOXD13 [18],"11.8 upbm affinity estimate (log intensity, higher = more binding, comparable within an allelic series)"
same,binding signal,HOXA4 [19],"14.2 upbm affinity estimate (log intensity, higher = more binding, comparable within an allelic series)"
same,binding signal,HOXC10 [20],"12.3 upbm affinity estimate (log intensity, higher = more binding, comparable within an allelic series)"
same,binding signal,VAX1 [21],"13.2 upbm affinity estimate (log intensity, higher = more binding, comparable within an allelic series)"
same,binding signal,HOXD13 [22],"11.7 upbm affinity estimate (log intensity, higher = more binding, comparable within an allelic series)"
same,binding signal,HOXB9 [23],"11.8 upbm affinity estimate (log intensity, higher = more binding, comparable within an allelic series)"
same,binding signal,HOXC9 [24],"11.1 upbm affinity estimate (log intensity, higher = more binding, comparable within an allelic series)"
same,binding signal,VAX1 [25],"13.2 upbm affinity estimate (log intensity, higher = more binding, comparable within an allelic series)"
same,binding signal,HOXA2 [26],"10.9 upbm affinity estimate (log intensity, higher = more binding, comparable within an allelic series)"
same,binding signal,HOXA7 [27],"8.9 upbm affinity estimate (log intensity, higher = more binding, comparable within an allelic series)"
same,binding signal,HOXA4 [28],"12.5 upbm affinity estimate (log intensity, higher = more binding, comparable within an allelic series)"
same,binding signal,HOXA2 [29],"12.7 upbm affinity estimate (log intensity, higher = more binding, comparable within an allelic series)"
same,binding signal,VAX1 [30],"13 upbm affinity estimate (log intensity, higher = more binding, comparable within an allelic series)"
same,binding signal,HOXB6 [31],"12 upbm affinity estimate (log intensity, higher = more binding, comparable within an allelic series)"
ATTATTAA,binding signal,HOXB4 [1],"12.9 upbm affinity estimate (log intensity, higher = more binding, comparable within an allelic series)"
same,binding signal,HOXB9 [3],"10 upbm affinity estimate (log intensity, higher = more binding, comparable within an allelic series)"
same,binding signal,PRRX1 [32],"11 upbm affinity estimate (log intensity, higher = more binding, comparable within an allelic series)"
same,binding signal,HOXB6 [9],"10.1 upbm affinity estimate (log intensity, higher = more binding, comparable within an allelic series)"
same,binding signal,HOXB4 [13],"13.6 upbm affinity estimate (log intensity, higher = more binding, comparable within an allelic series)"
same,binding signal,ALX3 [33],"8.56 upbm affinity estimate (log intensity, higher = more binding, comparable within an allelic series)"
same,binding signal,HESX1,"7.79 upbm affinity estimate (log intensity, higher = more binding, comparable within an allelic series)"
same,binding signal,PRRX1 [34],"13.2 upbm affinity estimate (log intensity, higher = more binding, comparable within an allelic series)"
GGAGCTCC,binding signal,HOXB4 [1],"7.69 upbm affinity estimate (log intensity, higher = more binding, comparable within an allelic series)"
same,binding signal,HOXB9 [3],"8.62 upbm affinity estimate (log intensity, higher = more binding, comparable within an allelic series)"
same,binding signal,ALX4 [35],"7.72 upbm affinity estimate (log intensity, higher = more binding, comparable within an allelic series)"
same,binding signal,ALX4 [36],"7.79 upbm affinity estimate (log intensity, higher = more binding, comparable within an allelic series)"
same,binding signal,HOXB9 [12],"8.6 upbm affinity estimate (log intensity, higher = more binding, comparable within an allelic series)"
same,binding signal,HOXB4 [13],"7.37 upbm affinity estimate (log intensity, higher = more binding, comparable within an allelic series)"
same,binding signal,MSX2 [37],"9.52 upbm affinity estimate (log intensity, higher = more binding, comparable within an allelic series)"
same,binding signal,ALX3 [33],"7.68 upbm affinity estimate (log intensity, higher = more binding, comparable within an allelic series)"
same,binding signal,MSX2 [38],"9.28 upbm affinity estimate (log intensity, higher = more binding, comparable within an allelic series)"
same,binding signal,ALX3 [39],"7.41 upbm affinity estimate (log intensity, higher = more binding, comparable within an allelic series)"
same,binding signal,VAX1 [21],"7.36 upbm affinity estimate (log intensity, higher = more binding, comparable within an allelic series)"
same,binding signal,ALX3 [40],"7.7 upbm affinity estimate (log intensity, higher = more binding, comparable within an allelic series)"
same,binding signal,HOXB9 [23],"8.62 upbm affinity estimate (log intensity, higher = more binding, comparable within an allelic series)"
same,binding signal,ALX3 [41],"7.63 upbm affinity estimate (log intensity, higher = more binding, comparable within an allelic series)"
same,binding signal,MSX2 [42],"9.3 upbm affinity estimate (log intensity, higher = more binding, comparable within an allelic series)"
same,binding signal,VAX1 [25],"7.59 upbm affinity estimate (log intensity, higher = more binding, comparable within an allelic series)"
same,binding signal,ALX3 [43],"7.63 upbm affinity estimate (log intensity, higher = more binding, comparable within an allelic series)"
same,binding signal,VAX1 [30],"7.58 upbm affinity estimate (log intensity, higher = more binding, comparable within an allelic series)"
